Test results from PubChem BioAssay (NCATS).
Inconclusive results are not listed. Values without a mark were called inactive. Calls come from the whole dose curve; as a rule, active = well fitted inhibition curve with a large enough effect; inconclusive = small, poorly fitted or top-dose-only effect; inactive = no such curve, though single readings can be large or run the other way.

Assay: qHTS to identify inhibitors of the type 1 interferon - major histocompatibility complex class I in skeletal muscle: primary screen against the NCATS Mechanism Interrogation Plate v5.0 (MIPE) Libary (AID 1347411);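 note: plate controls were vehicle for no effect and reference inhibitor for full effect; nearly all actives have a fitted effect of over 65% in size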
Settings: iHSKM cells + IFN-b, HiBiT-tagged MHC-I luminescence, 24 h; series mostly up to 45.8 µM; activity change, negative = inhibition: at the top concentration
Outline: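 IFN-beta-driven (4 ng/ml) HLA-B-HiBit expression in CRISPR-tagged C25cl48 myoblasts; compounds 11-pt, 1:3, max 46 uM, 24 hr exposure; lytic NanoLuc complementation luminescence.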

Compared with `CC1(C)O[C@@H]2C[C@H]3[C@@H]4C[C@H](F)C5=CC(=O)C=C[C@]5(C)[C@@]4(F)[C@@H](O)C[C@]3(C)[C@]2(C(=O)CO)O1`, `CC1(C)O[C@@H]2C[C@H]3[C@@H]4CCC5=CC(=O)C=C[C@]5(C)[C@@]4(F)[C@@H](O)C[C@]3(C)[C@]2(C(=O)CO)O1` is lower in “activity change, negative = inhibition” value: -6.18% for the first, -24.5% for the second.

Compared with `CN1CCCN=C1/C=C/c1cccs1`, `CN1CC(=O)N2[C@H](c3ccc4c(c3)OCO4)c3[nH]c4ccccc4c3C[C@@H]2C1=O` is higher in “activity change, negative = inhibition” value: -19.4% for the first, -1.37% for the second.

First: CCCCCCOC(=O)NC(=N)c1ccc(NCc2nc3cc(C(=O)N(CCC(=O)OCC)c4ccccn4)ccc3n2C)cc1
Second: O=C(O)C(=O)Nc1cccc(-c2nn[nH]n2)c1
The “activity change, negative = inhibition” value of the first is lower: -3.67% for the first, 4.84% for the second.

First: C[C@H]1C[C@H]2[C@@H]3CCC4=CC(=O)C=C[C@]4(C)[C@H]3C(=O)C[C@]2(C)[C@@]1(O)C(=O)CO
Second: O=C(O)[C@H](O)[C@@H](O)[C@H](O[C@@H]1O[C@H](CO)[C@H](O)[C@H](O)[C@H]1O)[C@H](O)CO
The “activity change, negative = inhibition” value of the first is higher: 2.11% for the first, -8.88% for the second.
